Measured values as given in paper PMC5540273 (PLoS ONE, 2017).

How the values were obtained:
Details in all cases: concentration: 1 μM, replicates: in singlicate; n = 1
[1] = test system: CSNK1G1
[2] = test system: CSNK1G2
[3] = test system: CSNK1G3
[4] = test system: CSNK2A1
[5] = test system: CSNK2A2
[6] = test system: T1, CTK
T1 construct: gene MATK

[7] = test system: DAPK1
[8] = test system: DAPK2
[9] = test system: DAPK3
[10] = test system: T2, DCAMKL1
T2 construct: gene DCLK1

[11] = test system: T3, DCAMKL2
T3 construct: gene DCLK2

[12] = test system: T4, DCAMKL3
T4 construct: gene DCLK3

[13] = test system: DDR1
[14] = test system: DDR2
[15] = test system: T5, DLK
T5 construct: gene MAP3K12

[16] = test system: T6, DMPK2
T6 construct: gene CDC42BPG

[17] = test system: DMPK
[18] = test system: T7, DRAK1
T7 construct: gene STK17A

[19] = test system: T8, DRAK2
T8 construct: gene STK17B

[20] = test system: DYRK1A
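Further: KINOMEscan kinase panel screen.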

SMILES	%Inh [1] [%]	%Inh [2] [%]	%Inh [3] [%]	%Inh [4] [%]	%Inh [5] [%]	%Inh [6] [%]	%Inh [7] [%]	%Inh [8] [%]	%Inh [9] [%]	%Inh [10] [%]	%Inh [11] [%]	%Inh [12] [%]	%Inh [13] [%]	%Inh [14] [%]	%Inh [15] [%]	%Inh [16] [%]	%Inh [17] [%]	%Inh [18] [%]	%Inh [19] [%]	%Inh [20] [%]
COC(=O)Nc1nc2ccc(Oc3ccc(CC(=O)Nc4cc(C(F)(F)F)ccc4F)cc3)cc2[nH]1 [GW680903]	0	0	14	0	0	0	0	0	0	11	0	0	100	97.4	30	0	0	54	0	13
COc1cccc(NC(=O)NCCNc2ccnc(Nc3ccc(F)cc3)n2)c1 [GSK1379879]	0	0	23	0	7	0	0	0	17	9	0	0	7	1	21	0	0	0	31	10
COc1ccc(NC(=O)c2ccoc2)cc1-c1ccc(C(=O)NCC2CC2)cc1 [GW810437]	0	0	0	0	0	15	0	17	13	0	17	12	0	50	0	0	1	6	7	0
CC(C)c1nc(-c2cccc(NS(=O)(=O)c3c(F)cccc3F)c2)c(-c2ccnc(Nc3ccc(N4CCOCC4)nc3)n2)s1.Cl [GSK1723980]	2	0	0	2	0	37	3	0	0	11	13	10	94.9	42	74	11	0	0	0	39
O=C(Nc1n[nH]c2nc(-c3ccccc3)ccc12)C1CC1 [SB-708999]	0	0	68	23	75	0	0	11	4	4	6	0	3	32	0	50	0	0	0	15
Fc1cc(Cl)ccc1Nc1ccnc2cc(-c3ccc(CN4CCOCC4)o3)ccc12 [GW560109]	7	0	7	0	86	28	0	0	10	12	0	0	97.9	60	28	0	16	0	0	11
COc1cc(Nc2ccnc3cc(-c4ccncc4)ccc23)cc(OC)c1OC.Cl [GW494610]	0	0	7	7	0	0	0	0	9	0	0	0	57	81	47	46	0	0	0	12
CC(=O)Nc1cn2nc(Oc3cccc(NC(=O)c4cccc(C(F)(F)F)c4)c3)ccc2n1	3	0	41	0	0	0	0	1	6	20	24	9	98.3	100	0	1	0	0	11	0
CCn1cnc2c(NCc3ccccc3)ncnc21 [SKF-96418]	0	0	0	0	0	34	0	0	11	33	0	0	0	38	0	1	0	0	0	0
Nc1ncc(-c2ccc3nccc(-c4ccncc4)c3c2)cc1S(=O)(=O)N1CCCCC1 [GSK1693850]	0	18	33	2	0	0	11	26	30	15	0	0	2	12	42	15	0	0	5	8
CCNC(=O)/C=C/c1n[nH]c2cc(Sc3ccccc3C(=O)NC)ccc12	13	0	13	24	0	6	13	8	15	0	11	30	0	0	9	3	3	49	0	21
O=C(O)C(F)(F)F.O=c1[nH]ccc2nc(N[C@@H]3CCNC3)nc(Nc3cc(Cl)cc(Cl)c3)c12 [GSK2188764]	77	94.2	95.1	98.9	100	0	97.3	97.4	100	86	52	82	0	18	43	41	98.3	99.7	79	3
COc1ccc(C)c(Nc2ccnc(Nc3ccc(-c4cnc[nH]4)cc3)n2)c1.Cl [GW784041]	15	0	8	0	5	0	7	10	6	7	3	27	52	70	10	5	0	0	0	0
Nc1cccc(-c2ccc3c(N)n[nH]c3c2)c1 [GSK2193613]	13	0	18	27	61	0	0	6	4	13	0	0	0	0	43	0	33	95.1	0	24
Cc1ccc(O)cc1Nc1ccnc2cc(-c3ccc(CN4CCCCC4)o3)ccc12 [GW557777]	6	5	7	0	0	27	16	3	1	25	10	0	98.1	94.5	0	7	0	10	0	0
Nc1ncnc2scc(-c3ccc(NC(=O)Cc4cc(F)ccc4F)cc3)c12.O=C(O)C(F)(F)F [SB-731254-M]	26	36	40	13	14	67	0	100	100	27	11	16	58	24	0	23	6	3	10	12
Cl.Cl.NC(CNC(=O)c1cc(Br)c(-c2ccnc3[nH]ccc23)s1)c1ccccc1 (stereo not shown) [GSK1322949]	30	59	60	90	84	0	41	31	54	37	18	0	0	29	43	59	72	93.8	4	84
